The structures appear in SMILES notation. Calls of active or inactive are those of the source. Unless noted, how the calls were made is not given here.

Assay [1] has as its system Wnt5a (protein binding on small-molecule microarray). Description: small molecules binding Wnt5a protein – biophysical, small-molecule microarray, 635/667 nm fluorescence, primary screen (AID 1142).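 Further: fluorescence read at 667 nm with signal to noise per printed feature.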 Conditions: 635 nm fluorescence, higher = more signal.
A short description of assay [2]: ATP-based viability of Huh7 replicon cells – cell-based, CellTiter-Glo luminescence, basal, 48 h, cytotoxicity control for HCV replication inhibitor project, primary screen (AID 1143).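 Further: Huh7 hepatoma cells carrying a hepatitis C replication reporter with no stimulus; test concentration not given here.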 The settings on record: higher = more signal, called active from +8 up or from −8 down.
Assay [3] is described as follows: Pseudomonas biofilm growth suppression – PAO1 strain, BacTiter-Glo luminescence, LB-PBS, primary screen (AID 1144). The settings on record: P. aeruginosa PAO1 biofilm, 12 h, higher = more signal.
Assay [4] can be described thus: basal CRE-LacZ reporter activity in PC12 – cell-based, unstimulated, primary screen (AID 1145). The settings on record: no forskolin, luminescence, 4.5 h, higher = more signal, called active from +8 up or from −8 down.
The nature of assay [5]: forskolin-driven CRE-LacZ activity in PC12 – cell-based, CRE-LacZ reporter, forskolin-stimulated, primary screen (AID 1146).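 Further: PC12 cells with 6xCRE LacZ reporter stimulated by forskolin 10 µM; beta-galactosidase reporter signal reflecting CREB driven transcription.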 The settings on record: luminescence, 4.5 h, higher = more signal, called active from +8 up or from −8 down.
The target of assay [6] is Streptavidin (Streptomyces avidinii) (UniProt P22629). Nature of the assay: compounds binding control protein streptavidin – biophysical, small-molecule microarray, 635/667 nm fluorescence, artefact control for SMM compound annotation, primary screen (AID 1147).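 Further: signal reflects streptavidin binding to arrayed compounds as a control protein.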 The settings on record: higher = more signal.
Chain of Streptavidin (Streptomyces avidinii) (P22629 whole entry, looked up): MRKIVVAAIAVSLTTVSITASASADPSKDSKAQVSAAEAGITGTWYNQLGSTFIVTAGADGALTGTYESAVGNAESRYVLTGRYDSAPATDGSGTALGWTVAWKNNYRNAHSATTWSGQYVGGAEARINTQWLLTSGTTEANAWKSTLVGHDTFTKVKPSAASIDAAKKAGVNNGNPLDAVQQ
A short description of assay [7]: probe aInhba binding on compound microarray – biochemical, small-molecule microarray, 635/667 nm fluorescence, primary screen (AID 1148).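 Further: score merges 667nm spot fluorescence with signal-to-noise for antibody binding to printed compounds.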 The settings on record: higher = more signal.
Assay [8] concerns the target Torsin-1A (Homo sapiens) (UniProt O14656). Description: TOR1A wild-type binding on microarray – cell lysate, small-molecule microarray, lysate, 635/667 nm, primary screen (AID 1149). Conditions: COS7 hTOR1A-WT lysate, 635 nm fluorescence, higher = more signal.
Assay [9] shares this target. Description: torsin A mutant lysate binding on microarrays – cell lysate, small-molecule microarray, COS7 lysate, 635/667 nm fluorescence, primary screen (AID 1150).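 Further: score pools 667 nm emission and signal to noise measuring lysate protein binding.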 Conditions: COS7 hTOR1A mutant lysate, 635 nm fluorescence, higher = more signal.
Assay [10] relates to Sonic hedgehog protein (Shh). Nature of the assay: Sonic hedgehog microarray binding compounds – biochemical, small-molecule microarray, 635/667 nm fluorescence, primary screen (AID 1151).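 Further: Shh protein binding to compounds spotted on small-molecule microarray slides; score combines spot fluorescence intensity with signal-to-noise across triplicate slides.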 Conditions: 635 nm fluorescence, higher = more signal.
A short description of assay [11]: optical density shifts of acrAB sulA E. coli – strain DRC41, OD650, 48 h, E. coli filamentation inducer project, primary screen (AID 1152).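 Further: E. coli MC1000 strain DRC41 lacking acrAB efflux pump and sulA.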 The settings on record: higher = more signal, called active from +8 up or from −8 down.
Assay [12] can be described thus: probe aLefty1 binding on compound microarray – biochemical, small-molecule microarray, 635/667 nm fluorescence, primary screen (AID 1153).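 Further: score merges spot fluorescence with signal-to-noise ratio from the scanned slide images.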 Conditions: higher = more signal.
Assay [13] is described as follows: plasmodial surface anion channel blockers, osmotic lysis – cell-based, P. falciparum Indochina, OD700, 1 h, primary screen (AID 1154). Conditions: P. falciparum Indochina infected RBC osmotic lysis, higher = more signal, called active from +8 up or from −8 down.
Assay [14] in a line: plasmodial surface anion channel blockers, osmotic lysis – cell-based, P. falciparum Indochina, OD700, 2 h, primary screen (AID 1155).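 Further: lysis reports solute entry through the parasite surface anion channel PSAC.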 Conditions: P. falciparum Indochina infected erythrocytes, higher = more signal, called active from +8 up or from −8 down.
Assay [15] is described as follows: changes in parasitized red cell lysis, either direction – P. falciparum Indochina, OD700, 3 h, PSAC antagonist project, primary screen (AID 1156). The settings on record: P. falciparum-infected erythrocytes, osmotic lysis, higher = more signal, called active from +8 up or from −8 down.
Assay [16] can be described thus: plasmodial surface anion channel blockers, osmotic lysis – cell-based, P. falciparum Indochina, OD700, 18 h, primary screen (AID 1157). The settings on record: P. falciparum Indochina infected erythrocytes, osmotic lysis OD700, 18 h; higher = more signal, called active from +8 up or from −8 down.
Assay [17] is described as follows: S6 kinase pathway phospho-S6 level changes – cell-based, A549, cytoblot, luminescence, serum-stimulated, primary screen (AID 1158).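 Further: serum-stimulated A549 lung adenocarcinoma cells; signal is phosphorylated S6 detected by cytoblot immunostaining with HRP secondary.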 The settings on record: 5 h, higher = more signal.
Assay [18] deals with NADPH oxidase 2 (Homo sapiens) (UniProt P04839). Description: compounds shifting NOX2 Amplex Red fluorescence – cell-based, HEK293-NOX2, PMA-stimulated, NOX inhibitor project, primary screen (AID 1159). Further: test concentration not given here. Conditions: 45 min, higher = more signal, called active from +8 up or from −8 down.
Chain of NADPH oxidase 2 (Homo sapiens) (P04839 whole entry, looked up): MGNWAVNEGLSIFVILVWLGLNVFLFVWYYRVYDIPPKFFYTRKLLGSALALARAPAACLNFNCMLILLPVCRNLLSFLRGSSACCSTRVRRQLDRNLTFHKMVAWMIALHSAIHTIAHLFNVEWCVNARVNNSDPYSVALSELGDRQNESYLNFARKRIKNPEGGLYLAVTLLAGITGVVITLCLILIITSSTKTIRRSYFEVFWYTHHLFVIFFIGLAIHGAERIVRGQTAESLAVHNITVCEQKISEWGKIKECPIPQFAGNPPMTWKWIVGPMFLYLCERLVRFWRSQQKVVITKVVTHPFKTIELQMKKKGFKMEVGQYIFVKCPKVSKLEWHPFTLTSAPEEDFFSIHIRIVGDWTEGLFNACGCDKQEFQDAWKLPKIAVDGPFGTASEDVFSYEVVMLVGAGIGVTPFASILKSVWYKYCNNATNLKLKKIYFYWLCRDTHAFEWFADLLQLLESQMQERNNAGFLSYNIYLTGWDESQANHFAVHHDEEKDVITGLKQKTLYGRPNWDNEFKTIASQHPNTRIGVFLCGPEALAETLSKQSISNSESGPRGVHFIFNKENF
The target in assay [19] is NADPH oxidase 4 (Homo sapiens) (UniProt Q9NPH5). Description: compounds shifting NOX4 Amplex Red fluorescence – cell-based, HEK293-NOX4, tetracycline-induced, NOX inhibitor project, primary screen (AID 1160). The settings on record: HEK293-NOX4, Amplex Red H2O2 fluorescence, 45 min; higher = more signal, called active from +8 up or from −8 down.
Chain of NADPH oxidase 4 (Homo sapiens) (Q9NPH5 whole entry, looked up): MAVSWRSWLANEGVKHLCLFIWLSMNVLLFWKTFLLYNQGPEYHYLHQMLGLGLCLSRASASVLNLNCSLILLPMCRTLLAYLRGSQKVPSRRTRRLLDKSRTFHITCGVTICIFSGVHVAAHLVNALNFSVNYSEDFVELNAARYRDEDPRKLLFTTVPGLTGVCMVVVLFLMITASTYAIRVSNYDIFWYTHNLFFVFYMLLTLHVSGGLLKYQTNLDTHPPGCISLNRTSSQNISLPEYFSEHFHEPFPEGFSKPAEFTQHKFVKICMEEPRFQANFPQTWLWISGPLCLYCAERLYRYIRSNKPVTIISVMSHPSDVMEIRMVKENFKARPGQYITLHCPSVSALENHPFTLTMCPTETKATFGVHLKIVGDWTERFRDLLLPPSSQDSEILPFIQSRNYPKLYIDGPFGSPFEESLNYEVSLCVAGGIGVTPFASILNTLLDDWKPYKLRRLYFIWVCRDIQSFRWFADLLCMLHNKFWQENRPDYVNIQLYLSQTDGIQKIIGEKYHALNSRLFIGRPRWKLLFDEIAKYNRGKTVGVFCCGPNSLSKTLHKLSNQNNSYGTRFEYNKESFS
Assay [20] has as its target NADPH oxidase 5 (Homo sapiens) (UniProt Q96PH1). Nature of the assay: compounds shifting NOX5 Amplex Red fluorescence – cell-based, HEK293-NOX5, NOX inhibitor project, primary screen (AID 1161). The settings on record: HEK293-NOX5, ionomycin, 45 min, higher = more signal.

Chain of NADPH oxidase 5 (Homo sapiens) (Q96PH1 whole entry, looked up): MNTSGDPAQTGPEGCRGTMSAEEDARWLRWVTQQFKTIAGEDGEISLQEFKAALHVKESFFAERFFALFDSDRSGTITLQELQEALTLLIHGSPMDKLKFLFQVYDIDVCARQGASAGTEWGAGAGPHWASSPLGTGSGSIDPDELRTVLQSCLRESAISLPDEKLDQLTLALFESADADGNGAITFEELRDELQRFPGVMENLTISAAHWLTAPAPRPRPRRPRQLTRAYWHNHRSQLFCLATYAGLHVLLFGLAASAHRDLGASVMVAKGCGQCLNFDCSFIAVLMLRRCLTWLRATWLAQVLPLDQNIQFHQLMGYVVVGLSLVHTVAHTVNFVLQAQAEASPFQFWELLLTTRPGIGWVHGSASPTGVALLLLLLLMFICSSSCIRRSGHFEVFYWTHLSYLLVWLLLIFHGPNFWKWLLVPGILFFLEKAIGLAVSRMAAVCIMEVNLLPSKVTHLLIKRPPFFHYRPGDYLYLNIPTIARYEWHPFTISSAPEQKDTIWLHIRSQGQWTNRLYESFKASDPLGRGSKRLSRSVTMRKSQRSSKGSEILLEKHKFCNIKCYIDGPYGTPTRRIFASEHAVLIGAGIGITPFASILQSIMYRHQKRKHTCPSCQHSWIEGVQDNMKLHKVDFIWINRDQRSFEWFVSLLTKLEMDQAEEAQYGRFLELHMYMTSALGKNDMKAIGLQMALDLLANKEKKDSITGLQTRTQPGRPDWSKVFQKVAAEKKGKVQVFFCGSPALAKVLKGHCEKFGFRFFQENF
Chain of Torsin-1A (Homo sapiens) (O14656 whole entry, looked up): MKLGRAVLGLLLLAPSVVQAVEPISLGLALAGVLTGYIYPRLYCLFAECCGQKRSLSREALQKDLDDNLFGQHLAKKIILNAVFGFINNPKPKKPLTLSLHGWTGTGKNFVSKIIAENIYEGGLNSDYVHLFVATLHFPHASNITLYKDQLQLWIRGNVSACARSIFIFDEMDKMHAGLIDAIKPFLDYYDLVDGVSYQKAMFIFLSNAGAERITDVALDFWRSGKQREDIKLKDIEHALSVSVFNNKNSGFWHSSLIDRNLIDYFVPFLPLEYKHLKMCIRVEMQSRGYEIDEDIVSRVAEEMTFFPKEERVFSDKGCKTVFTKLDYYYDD

`CCCC[C@@H]1C[C@H]1[C@@H](NC(=O)c1cccs1)c1ccc(-c2ccccc2)cc1`: the composite z-score is -0.0739 in [1]; 0.0523 in assay [6]; 0.0541 in assay [7]; -0.473 in assay [8]; -0.0352 in [9]; 1.73 in [10]. This compound also showed a composite z-score in assay [12] of 0.142. Moreover, the z-score was -2.14 (inactive) in [2]; -0.218 (inactive) in assay [3]; 1.35 (inactive) in assay [4]; 2.05 (inactive) in assay [5]; -1.89 (inactive) in assay [11]; 2.41 (inactive) in [13]. For the same compound, the z-score is 0.856 (inactive) in assay [14]; -0.398 (inactive) in [15]; 0.668 (inactive) in [16]; -0.993 in assay [17]; -0.939 (inactive) in [18]; -0.827 (inactive) in [19]. Also, the z-score in assay [20] turned out to be 0.936.

With `COC(=O)[C@@]1(Cc2ccc(F)cc2)[C@H]2c3cc(C(=O)N(C)C)n(Cc4ccccc4)c3C[C@H]2CN1C(=O)c1ccccc1`, the composite z-score was 0.198 in assay [1]; 1.16 in [6]; 0.218 in [7]; -0.243 in assay [8]; 0.099 in [9]; 0.0292 in assay [10]. This compound displayed a composite z-score in [12] of 0.342. In addition, the z-score in assay [2] was -2.67 (inactive); in assay [3], -0.22 (inactive); in assay [4] it was -0.379 (inactive); in assay [5], 1.42 (inactive); in assay [11], -1.39 (inactive); in assay [13], 2.6 (inactive). In addition, the z-score was 0.672 (inactive) in assay [14]; 0.657 (inactive) in assay [15]; 1.23 (inactive) in assay [16]; -0.231 in assay [17]; 1.01 (inactive) in assay [18]; 0.734 (inactive) in [19]. In addition, the z-score in assay [20] turned out to be 1.89.

As for `C=CC1(C(=O)OC)CC=C(C(=O)OC)CC1` (stereo not given), the composite z-score in assay [1] is 0.181; in [6] it was 0.596; in assay [7], -0.154; in assay [8], 0.226; in assay [9], 0.823; in assay [10], 0.434. In addition, the composite z-score in assay [12] came out at 0.0262. In addition, the z-score in [2] was -1.3 (inactive); in assay [3], 0.132 (inactive); in [4] it was 0.332 (inactive); in assay [5], 0.0857 (inactive); in assay [11], 0.2 (inactive); in [13], 0.655 (inactive). Moreover, the z-score in assay [14] was -0.87 (inactive); in [15], -1.3 (inactive); in [16], -1.96 (inactive); in [17] it was 0.674; in assay [18], 0.379 (inactive); in [19], -0.389 (inactive). Further, in assay [20], the z-score is -0.0703.

`COc1ccc(CCNC(=O)[C@@]2(Sc3ccc(C)cc3)CC(=O)N(C3Cc4ccccc4C3)[C@@H]2c2ccc(CO)cc2I)cc1`: the composite z-score in assay [1] is -0.234; in assay [6] it was -0.814; in assay [7], -0.196; in assay [8], -0.27; in assay [9] it was 0.0598; in assay [10] it was -0.862. The compound further had a composite z-score in assay [12] of 0.627. Moreover, the z-score is -1.23 (inactive) in [2]; 0.74 (inactive) in assay [3]; 0.649 (inactive) in assay [4]; 1.82 (inactive) in assay [5]; 0.657 (inactive) in [11]; 10.7 (active) in assay [13]. Moreover, the z-score in [14] was 1.95 (inactive); in assay [15], 0.497 (inactive); in assay [16], 0.768 (inactive); in assay [17] it was -0.123; in [18], 1.51 (inactive); in assay [19], -1.66 (inactive). Besides, the z-score in assay [20] was 1.9.

Take `CCCCC(CC)C(O)C1C=CC2C(=O)N(Cc3ccccc3)C(=O)C2N1n1cnnc1` (stereo not given): the composite z-score was -0.205 in [1]; 0.124 in assay [6]; -0.166 in [7]; 0.17 in assay [8]; 0.606 in assay [9]; -0.405 in assay [10]. In assay [12], this compound came in with a composite z-score of 0.0903. Moreover, the z-score in assay [2] was -0.114 (inactive); in assay [3], 0.999 (inactive); in assay [4], 0.127 (inactive); in [5], 0.408 (inactive); in [11] it was -1.5 (inactive); in assay [13] it was 0.218 (inactive). Besides, the z-score in assay [14] is 0.0653 (inactive); in assay [15], 0.604 (inactive); in assay [16], 0.411 (inactive); in [17], -0.908; in assay [18], -0.132 (inactive); in assay [19] it was -0.476 (inactive). In addition, the z-score in assay [20] was -0.99.

`C=C(CCCC)/C(=C/C[C@H](OC(C)=O)c1ccccc1OCCO)c1cc(C(=O)OC)ccc1OC`: the composite z-score is 0.0205 in assay [1]; -0.24 in assay [6]; -0.157 in assay [7]; -0.266 in assay [8]; -0.174 in assay [9]; 0.199 in [10]. In [12], the composite z-score was -0.0046. In addition, the z-score in assay [2] is -3.83 (inactive); in [3] it was 0.437 (inactive); in [4] it was 13.3 (active); in assay [5], -0.671 (inactive); in assay [11], 1.02 (inactive); in assay [13], 15.1 (active). In addition, the z-score was 0.621 (inactive) in assay [14]; 2.54 (inactive) in [15]; -1.43 (inactive) in assay [16]; 0.708 in assay [17]; 0.254 (inactive) in assay [18]; 0.101 (inactive) in [19]. The z-score in assay [20] is -1.92.

Regarding `Cc1ccccc1C(O)C1C=CC2C(=O)N(c3ccccc3)C(=O)C2N1Nc1ccc(C(C)C)cc1` (stereo not given), the composite z-score in [1] was 0.0944; in assay [6], 1.26; in [7] it was 0.176; in assay [8], -0.0717; in assay [9] it was 0.62; in assay [10], 0.214. Besides, the composite z-score in assay [12] came to 0.317. In addition, the z-score is -0.0816 (inactive) in assay [2]; -0.481 (inactive) in assay [3]; 0.812 (inactive) in assay [4]; 0.131 (inactive) in assay [5]; -1.6 (inactive) in [11]; 1.85 (inactive) in [13]. In addition, the z-score was 1.05 (inactive) in assay [14]; 0.918 (inactive) in assay [15]; 0.974 (inactive) in [16]; -0.405 in assay [17]; -1.22 (inactive) in assay [18]; -4.14 (inactive) in assay [19]. The z-score in assay [20] was -4.42.

Turning to `NC(=O)[C@@H]1[C@H]2C(=O)O[C@H](c3ccccc3)[C@H](c3ccccc3)N2[C@H](c2ccc(O)cc2)[C@@]12C(=O)Nc1ccccc12`, the composite z-score in [1] is -0.766; in [6], -0.99; in assay [7], -0.152; in [8], -2.99; in assay [9] it was -2.06; in assay [10], 0.154. Moreover, the composite z-score in assay [12] was 0.157. In addition, the z-score is -4.14 (inactive) in assay [2]; -0.609 (inactive) in assay [3]; -0.491 (inactive) in assay [4]; 0.276 (inactive) in assay [5]; 0.428 (inactive) in assay [11]; 1.19 (inactive) in assay [13]. In addition, the z-score was -0.619 (inactive) in assay [14]; -0.267 (inactive) in [15]; -2.21 (inactive) in [16]; 1.57 in assay [17]; -1.93 (inactive) in assay [18]; -1.13 (inactive) in [19]. In addition, in [20], the z-score is -0.42.

The values are drawn from PubChem BioAssay.
